This is a sample that favours compounds with a hit; in the whole collection about 1.4% have one here.
BCR signal inh: chronic active BCR signaling inhibition; AID 493014; 340,000 compounds, 0.05% hits; Potency, µM (top dose mostly 46.1 µM), for inactives: top-dose activity change, negative = inhibition, actives largely listed as inhibitors; ABC-DLBCL IkBa-CBG/CBR reporter, luminescence ratio, 4 h; active means well fitted inhibition curve with a large enough effect in the signal ratio, with a control signal flat, not every such curve was filed as active; inconclusive means small, poorly fitted or top-dose-only effect, or effect the other way, or a change in a side signal; the % refers to the signal ratio;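 further: potency means the concentration at half of the fitted maximal effect; plate controls were basal doxycycline-induced cells for no effect and cells given 10 µM MG132 for full effect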
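TMD8 human ABC-DLBCL cells with doxycycline-inducible IκBα–green luciferase fusion and unfused red luciferase, in 0.5% FBS medium; compounds up to 46 uM, 4 h at 37C. Green/red luminescence ratio, filter-overlap corrected, fitted to concentration-response curves.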
N370S GC: inhibitors or activators of N370S glucocerebrosidase for Gaucher disease | N370S GC spleen homogenate, 4MU-glucoside fluorescence | Potency, µM (highest dose often 59.4 µM), inactives show at the highest dose activity change, negative = inhibition, usual class: inhibitors | 330,000 compounds, 0.092% hits;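 further: potency means the concentration at half of the fitted maximal effect; 0% = full enzyme activity and -100% = no enzyme basal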
Nrf2 ARE act: activators of Nrf2 (ARE) signaling. AREc32 ARE-luciferase reporter (MCF7-derived line), luminescence, 24 h. Potency, µM (top dose mostly 46.1 µM), without a hit: top-dose activation, usual class: activators. 410,000 compounds, 0.31% hits. AID 624171; further: potency means the concentration at half of the fitted maximal effect; % of control where 0% means no effect; nearly all actives have a fitted effect of over 65% in size
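Luciferase luminescence (Steady-Glo, 30 min at room temperature) served as the read-out of ARE activation in AREc32 cells treated with compounds for 24 hr at 37 deg C.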
BRCA1 expr up: BRCA1 expression activation. MCF7-BRCA1-FFLuc reporter, luminescence, 48 h; response scale: scaled: vehicle 0%, 10 µM genistein 100%. Potency, µM (top dose mostly 46.1 µM), for inactives: top-dose activation, hits mostly activators. 380,000 compounds, 1.1% hits; further: potency means the concentration at half of the fitted maximal effect; nearly all actives have a fitted effect of over 80% in size
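MCF7-BRCA1-FFLuc, 2000 cells/well; 2 h attach, 37 °C/5% CO2; compound 48 h; luciferase substrate 15 min; luminescence end-point. Norm. to genistein 10 microM max activation and DMSO; concentration-response curves fitted.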
Integrin act MD: activates integrin-mediated alleviation for muscular dystrophy. alpha7betagal myoblasts, beta-gal FDG fluorescence, 48 h. Potency, µM (highest dose often 38.3 µM), without a hit: at the top dose activation, actives largely listed as activators. 350,000 compounds, 0.064% hits;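 further: potency means the concentration at half of the fitted maximal effect; 100% = response of the positive control SU9516; nearly all actives have a fitted effect of over 60% in size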
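Alpha7betagal+/- myoblasts (passage 13) were plated 16-24 hr, then exposed to compounds (1:260 dilution of DMSO stock) for 48 hours at 37C. After MPER lysis, β-galactosidase reporter activity was read as FDG fluorescence (ex 480/em 540) after 30 minutes.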
IL2 activator: IL-2 activation. IL-2 activation reporter assay, cell-based qHTS; stimulated with anti-CD3/CD4/CD28 beads; in transgenic mouse T cells. activation, % (series mostly up to about 46 µM). 360,000 compounds, 0.065% hits; in the data active means activation above about 50%; inconclusive means mostly about 30% to 49%; further: 0% is about no effect
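EGFP and DsRed fluorescence is measured by plate cytometry in unstimulated transgenic mouse T cells exposed to compound for 60 minutes, then stimulated 18 hours at 37 degrees C with anti-CD3/anti-CD4 beads plus anti-CD28.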
An asterisk follows results filed as active; ? = inconclusive; / = no result shown; [ ] = another dose, or the depositor's remark. Unless noted, the call rests on the fitted dose curve; in most records, active means well fitted curve in the direction sought with a large enough effect; inconclusive means small, poorly fitted or top-dose-only effect, or another doubt; inactive means no such curve, though single readings can be large; an effect the other way counts as inactive or inconclusive.

SMILES | BCR signal inh | N370S GC | Nrf2 ARE act | BRCA1 expr up | Integrin act MD | IL2 activator
C=C1C(O)C2OC3(CCC(/C=C/C(C)C4CC(C)=CC5(OC(CC(C)(O)C(=O)O)CCC5O)O4)O3)CCC2OC1C(O)CC(C)C1OC2(CCCCO2)CCC1C (stereo not drawn) | / | -7%[2.35 µM] | / | / | / | /
O=C(Nc1cccc(C(=O)Nc2cc(C(=O)Nc3ccc([S+](=O)([O-])[O-])c4cc([S+](=O)([O-])[O-])cc(SOOO)c34)ccc2F)c1)Nc1cccc(C(=O)Nc2cc(C(=O)Nc3ccc([S+](=O)([O-])[O-])c4cc([S+](=O)([O-])[O-])cc([S+](=O)([O-])[O-])c34)ccc2F)c1 | / | -9% | / | / | / | /
C[C@@]12CC[C@H]3[C@@H](CC[C@@H]4C[C@H]5S[C@H]5C[C@]43C)[C@H]1CC[C@H]2O | / | 12%[21.6 µM] | / | / | / | /
Cc1ccc(S(=O)(=O)N(C)/N=C/c2ccc(N(C)C)cc2)cc1 | ? | -4% | 0% | -3% | -20% | 2
CCC(CC)c1nnc(NC(=O)CC(C)c2ccccc2)s1 (stereo not drawn) | 5% | 2% | 0% | -41% | -14% | -3
CN(C)c1ccc([N+](=O)[O-])c([N+](=O)[O-])c1 | / | / | 11µM* | -23% | -47% | 0
O=[N+]([O-])c1cc(Cl)c2cccnc2c1O | 11µM* | -6% | 11% | -89% | -52% | 0
CS(=O)(=O)NNC(=O)Cn1nnc(-c2ccc(OCc3ccccc3Cl)cc2)n1 | / | / | 2% | 11µM* | -19% | 1
O=[N+]([O-])/C=C/c1c(Cl)cccc1Cl | / | / | 14µM* | -85% | -8% | -7
O=C1CCCC2C3CC(CN12)C1CCCCN1C3 (stereo not drawn) | / | 5% | / | / | / | /
CCCC[C@@H](C)[C@@H](OC(=O)C[C@@H](CC(=O)O)C(=O)O)[C@H](C[C@@H](C)CCCCCC[C@@H](O)C[C@H](O)[C@H](C)N)OC(=O)C[C@@H](CC(=O)O)C(=O)O | / | -4% | / | / | / | /
CC(=O)c1ccc(NC(=O)CSc2nc(=O)cc(N)n2-c2ccccc2)cc1 | -5% | -13% | 4% | 10µM* | -11% | -2
Cc1cccc(C(=O)Nc2nnc(SCC(=O)NCc3ccco3)s2)c1 | / | / | 3.2µM* | 59% | 0% | 4
O=c1[nH]c(=S)[nH]c(O)c1N=Nc1ccc(SC(F)F)cc1 | ? | -19% | 16µM* | -50% | 10% | 4
CC(C)[C@H](NC(=O)[C@H](CCC(=O)O)NC(=O)[C@H](Cc1ccccc1)NC(=O)[C@H](C)NC(=O)[C@@H](N)Cc1ccc(O)cc1)C(=O)N[C@H](C(=O)NCC(N)=O)C(C)C | / | 5% | / | / | / | /
CCCOP(=O)(O)c1c([N+](=O)[O-])cc(C(F)(F)F)cc1[N+](=O)[O-] (tested in a mixture with another compound) | -3% | 12% | 1% | 10µM* | 12% | 0
CN(C)c1ccc(N(C)C)cc1 | / | -4% | / | / | / | /
Cc1cc(C(=O)CS(=O)(=O)c2ccc(F)cc2)cc(C)c1OC(=O)N(C)C | 1% | 4% | 2% | 4µM* | 4% | 1
COCCOC(=O)c1c(N)n(Cc2ccccc2)c2nc3ccccc3nc12 | ? | ? | 0% | -51% | -8% | 1
CC(Cc1ccccc1)NC(=O)/C=C/c1ccc(Cl)cc1 (stereo not drawn) | -8% | 15% | 2% | 65% | 15% | 87*
COC1=C[C@H]2[C@H]3Cc4ccc(OC)c(O)c4[C@@]2(CCN3C)CC1=O | / | -11% | / | / | / | /
COCCCNC(=O)c1c(NC(=O)c2ccccc2)n(Cc2ccccc2)c2nc3ccccc3nc12 | / | / | 1% | 8% | 16% | 68*
CC(C)(C)[C@]1(O)C[C@@H]2OC(=O)CC23C(=O)O[C@@H]2OC(=O)[C@H](O)C231 (stereo partly drawn) | / | -5% | / | / | / | /
CCOc1cccc(CNCCc2c(C)[nH]c3ccc(OC(F)(F)F)cc23)c1O | ? | 8.9µM* | 0% | -89% | -9% | -4
ClCCN(CCCl)c1ccc(/C=C/c2ccnc3ccccc23)cc1 | / | / | / | -30% | / | /

High-throughput results: PubChem BioAssay, National Center for Advancing Translational Sciences (NCATS)
